Calls of active or inactive are those of the source. The calls were made as follows: active = hit-call score of the fitted dose curve at least 0.9, where 1 is the maximum; inactive = score below 0.9.

The source of these data is PubChem BioAssay (EPA / NIEHS).

A short description of this assay: APR_HepG2_MitoMembPot_1hr: Apredica 1-hour HepG2 Assay for Mitochondrial Membrane Potential (AID 2282675). Conditions: imaging, actives raise or lower the signal. On the procedure: APR_HepG2_1hr is a cell-based, multiplexed-readout assay that uses HepG2, a human liver cell line, with measurements taken at 1 hour after chemical dosing in a 384-well plate.APR_HepG2_MitoMembPot_1hr is one of 10 assay component(s) measured or calculated from the APR_HepG2_1hr assay. It is designed to make measurements of dye binding, a form of membrane potential reporter, as detected with fluorescence intensity signals by HCS Fluorescent Imaging technology.Data from the assay component APR_HepG2_MitoMembPot_1hr was analyzed into 1 assay endpoint. This assay endpoint, APR_HepG2_MitoMembPot_1hr, was analyzed with bidirectional fitting relative to DMSO as the negative control and baseline of activity. Using a type of membrane potential reporter, gain or loss-of-signal activity can be used to understand changes in the signaling. Furthermore, this assay endpoint can be referred to as a primary readout, because this assay has produced multiple assay endpoints where this one serves a signaling function. To generalize the intended target to other relatable targets, this assay endpoint is annotated to the cell morphology intended target family, where the subfamily is organelle conformation.
Cells were treated with dimethyl sulfoxide (DMSO) as a solvent control at a final concentration of 0.5% v/v or with compounds in DMSO with a resulting final DMSO concentration of 0.5% v/v. Compound treatment was done at concentrations of 0.39, 0.78, 1.56, 3.12, 6.24, 12.5, 25, 50, 100, and 200 uM in duplicate on each plate. Cells were treated with compounds for 1, 24, or 72 hr. Carbonyl […] m-chloro-phenylhydrazone (CCCP) and taxol were used as positive controls for mitochondrial function and cytoskeletal stability, respectively; DMSO served as the negative control for this experiment. Cells were fixed by the direct addition of 50 uL formaldehyde in Hank's Balanced Salt Solution (HBSS) to a final concentration of 3.7%. After incubation in the fixation medium for 30 min at room temperature (293-298 K), cells were rinsed twice with HBSS and treated with cell permeabilization buffer (16 uL of 0.5% Triton X-100) for 10 min at room temperature (293-298 K) before labeling. For mitochondrial membrane potential and mitochondrial measurements, pre-fixed cells were incubated with 50 uL of MitoTracker Red CMXRos (Invitrogen) at a concentration of 250 nM for 30 min before fixation. In the remaining cases, post-fixed cells were labeled by incubation with a multiplexed mixture of primary antibodies in HBSS for 60 min at room temperature (293-298 K) to detect immunoreactivity of c-Jun (1:500), phospho-histone H3 (1:100), phospho-histone H2A.x (1:200), p53 (1:400), alpha-tubulin (1:200) and Hoechst 33342 (2 ug/mL). Cells were labeled for multiplexed imaging on two separate plates: a) Hoechst 33342, MitoTracker Red, phospho-histone H3, and alpha-tubulin, and b) Hoechst 33342, phospho-histone H2A.x, and c-Jun. A final rinse with HBSS (50 uL) was performed before analysis. The primary and secondary antibodies for the proteins were phospho-histone H3 (rabbit anti-phospho-histone H3 and FITC-donkey anti-rabbit IgG), phospho-histone H2A.x (mouse anti-phospho-histone H2A.x and FITC-donkey anti-mouse IgG), c-Jun (rabbit anti-phospho-c-Jun and Cy3-donkey anti-rabbit IgG), p53 (sheep anti-p53 and Cy5-donkey anti-sheep IgG), alpha-tubulin (mouse anti-alpha-tubulin and Cy5-donkey anti-mouse IgG). These antibodies are available as the CellCiphr HepG2 assay kit (Millipore).Digital images of each well were captured using a Cellomics ArrayScan VTI (Thermo Scientific Cellomics) (0.8 NA objective, 0.63x optical coupler, and XF-93 filter set) at 20x magnification. The images were acquired using the autofocus feature of the ArrayScan instrument, which entails the following steps. First, the camera focuses on channel 1 (Hoechst 33342), where nuclei are identified. Second, a Z offset of 1 um is used for capturing mitochondria (MitoTracker Red). […]
On to `OCCOc1ccccc1`, for which the molecule was called inactive. With `CC1(c2ccc(Oc3ccccc3)cc2)OC(=O)N(Nc2ccccc2)C1=O` (stereo not given), the molecule was classed as inactive. As for `O=C(O)COc1ccc(Cl)cc1Cl`, the result was inactive. For `CCc1ccc(C(=O)NN(C(=O)c2cc(C)cc(C)c2)C(C)(C)C)cc1`, the molecule was classed as inactive. As for `ClC1C(Cl)C(Cl)C(Cl)C(Cl)C1Cl` (stereo not given), the outcome was inactive. On the same count and under the same terms, with `CCN(CC)C(=O)SCc1ccc(Cl)cc1` the entry was “inactive”; with `COc1nn(CSP(=S)(OC)OC)c(=O)s1`, “inactive”; with `O=C(NC(=O)c1c(F)cccc1F)Nc1ccc(OC(F)(F)C(F)OC(F)(F)F)c(Cl)c1` (stereo not given), “inactive”. Take `CNC(=O)/C=C(\C)OP(=O)(OC)OC`: the result was inactive.

As to `COP(=S)(OC)Oc1ccc([N+](=O)[O-])cc1`, the molecule was called inactive. Take `N#Cc1c(Cl)c(Cl)c(Cl)c(C#N)c1Cl`: the AC50 is 61.5 µM (active). In the case of `Oc1cc(Cl)ccc1Oc1ccc(Cl)cc1Cl`, the molecule was called inactive. In the case of `O=C(O)CCCOc1ccc(Cl)cc1Cl`, the molecule was classed as inactive.

Take `COc1cc(OC)nc(NC(=O)NS(=O)(=O)c2cc(NC=O)ccc2C(=O)N(C)C)n1`: the call was inactive.

As to `COC(=O)c1ccccc1S(=O)(=O)NC(=O)N(C)c1nc(C)nc(OC)n1`, the call was inactive. With `CNC(=O)Oc1cccc(N=CN(C)C)c1`, the molecule was called inactive. For the molecule `CC(C)(C)C(O)/C(=C\c1ccc(Cl)cc1Cl)n1cncn1` (stereo not given), the molecule was classed as inactive. Still for that read-out and setting: with `CC(C)OC(=O)Nc1cccc(Cl)c1` the entry was “inactive”; with `CCOc1nc(NC)nc(NC(=O)NS(=O)(=O)c2ccccc2C(=O)OC)n1`, “inactive”.

Consider `CCCN(CCOc1c(Cl)cc(Cl)cc1Cl)C(=O)n1ccnc1`, for which the molecule was called inactive. In the case of `Cc1[nH]c(=O)n(C(C)(C)C)c(=O)c1Cl`, the outcome was inactive. Regarding `CC(C)(C)C(O)C(Oc1ccc(Cl)cc1)n1cncn1` (stereo not given), the outcome was inactive. With `COC(=O)c1ccccc1S(=O)(=O)NC(=O)Nc1nc(C)nc(OC)n1`, the outcome was inactive. Still for that read-out and setting: the result for `COC(=O)c1ccccc1CS(=O)(=O)NC(=O)Nc1nc(OC)cc(OC)n1` reads “inactive”; that for `CCOC1Oc2ccc(OS(C)(=O)=O)cc2C1(C)C` (stereo not given), “inactive”; that for `CCC(C)(NC(=O)c1cc(Cl)c(C)c(Cl)c1)C(=O)CCl` (stereo not given), “inactive”. For the molecule `COP(=S)(OC)Oc1ccc(SC)c(C)c1`, the AC50 is 59.1 µM (active). In the case of `O=[N+]([O-])c1c(Cl)c(Cl)c(Cl)c(Cl)c1Cl`, the molecule was called inactive. Take `CC[C@H](C)[C@H]1O[C@]2(C=C[C@@H]1C)C[C@@H]1C[C@@H](C/C=C(\C)[C@@H](O[C@H]3C[C@H](OC)[C@@H](O[C@H]4C[C@H](OC)[C@@H](O)[C@H](C)O4)[C@H](C)O3)[C@@H](C)/C=C/C=C3\CO[C@@H]4[C@H](O)C(C)=C[C@@H](C(=O)O1)[C@]34O)O2` (tested in a mixture with another compound): the result was inactive. Turning to `C[C@H]1[C@H](c2ccc(Cl)cc2)SC(=O)N1C(=O)NC1CCCCC1`, the call was inactive. Turning to `CN1CSC(=S)N(C)C1`, the molecule was called inactive. On the same count and under the same terms, with `CCS(=O)(=O)c1cccnc1S(=O)(=O)NC(=O)Nc1nc(OC)cc(OC)n1` the entry was “inactive”; with `O=[N+]([O-])/N=C1\NCCN1Cc1ccc(Cl)nc1`, “inactive”. As to `O=C(Nc1ccccc1)Nc1cnns1`, the AC50 was 76.2 µM (active). `[2H]C1([2H])[n+]2ccccc2-c2cccc[n+]2C1([2H])[2H]`: the molecule was classed as inactive. `Clc1ccccc1-c1nnc(-c2ccccc2Cl)nn1`: the call was inactive. In the case of `Oc1ccc(Cl)cc1Cc1ccccc1`, the call was inactive. For `CCCN(CCC)c1c([N+](=O)[O-])cc(C(F)(F)F)cc1[N+](=O)[O-]`, the result was inactive. For `C#CCN1C(=O)COc2cc(F)c(N3C(=O)C4=C(CCCC4)C3=O)cc21`, the molecule was called inactive.

For `O=S1OCC2C(CO1)C1(Cl)C(Cl)=C(Cl)C2(Cl)C1(Cl)Cl` (stereo not given), the AC50 is 118 µM (active).

The AC50 is the concentration giving half of the maximal activity seen.
